Assay results taken from PubChem BioAssay AID492992 (Johns Hopkins Ion Channel Center, 2010).
About 2,100 (43%) of roughly 4,900 compounds were called active.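 How the source made its calls: active means thallium signal inhibited by more than 5 SD of the compound-free buffer control wells, on both duplicate plates; inactive means the rest.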 The set was probably picked from earlier hits. The entries come from a sample that favours actives as a whole.

These compounds were tested against Potassium channel subfamily K member 9 (Homo sapiens) (UniProt Q9NPC2) (assay: blockers of human TASK-3 (KCNK9) channel – HEK293 cells, thallium flux, duplicate, confirmation (AID 492992;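 on inhibition: 0% = assay buffer control wells without compound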)). Details: FluxOR thallium flux fluorescence, at 10 µM; hits give high values.
Sequence of Potassium channel subfamily K member 9 (Homo sapiens) (Q9NPC2 whole entry, looked up): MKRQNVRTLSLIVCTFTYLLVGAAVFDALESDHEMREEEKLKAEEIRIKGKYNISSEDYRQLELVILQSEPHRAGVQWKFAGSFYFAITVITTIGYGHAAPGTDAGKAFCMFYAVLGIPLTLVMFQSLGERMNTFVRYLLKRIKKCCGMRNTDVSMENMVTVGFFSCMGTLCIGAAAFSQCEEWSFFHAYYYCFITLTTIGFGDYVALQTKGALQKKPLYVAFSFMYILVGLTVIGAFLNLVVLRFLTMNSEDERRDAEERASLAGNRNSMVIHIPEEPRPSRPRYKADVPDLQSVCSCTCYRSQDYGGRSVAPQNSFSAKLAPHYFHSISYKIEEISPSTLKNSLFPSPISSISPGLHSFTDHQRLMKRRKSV

SMILES | inhibition
CCOC(=O)C1SC2(C(F)(F)C(F)F)CC1(O)c1c(c(OC)c3occc3c1OC)O2 (stereo unspecified) | 23.5% (active)
CC(C)(C)c1ccc(OC(=O)N2CCCCC2)cc1 | inactive
CCCCCCCCCCCCn1ccc(=N)cc1 | 52.5% (active)
CC(C)n1c(=O)c(C=Nc2ccc(Br)cc2)c(O)n(Cc2ccco2)c1=O | inactive
CCCCCCN=C(CC)c1c(O)n(CCCC)c(=O)[nH]c1=O | 46.5% (active)
CC(C)(C)c1ccc(CN2C(=O)CN=C(c3ccccc3)c3ccccc32)cc1 | 59% (active)
